# Screening results from PubChem.
# An excerpt weighted towards active compounds, which were near 4.9% of everything screened.
# tim10-1 inh: growth inhibitors of tim10-1 mutant yeast, primary screen, luminescence, uHTS | S. cerevisiae tim10-1 ts strain growth, BacTiter-Glo, 24 h | inhibition, % at 20 µM | AID 463190, 2010 | hit rate 2.2% among 330,000;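 active means inhibition of at least 40%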;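 further: mutant grown at 25 °C; 0% = DMSO wells with yeast and 100% = wells holding no yeast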
# tim23-1 inh: growth inhibitors of tim23-1 mutant yeast, primary screen, luminescence, uHTS; AID 463212, 2010; hit rate 1.3% among 330,000; inhibition, % at 20 µM; S. cerevisiae tim23-1 growth, BacTiter-Glo luminescence, 24 h;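 active means growth inhibition of the mutant yeast at or above 50%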;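 further: temperature-sensitive mutant grown at 25 °C; plate controls were DMSO-treated mutant yeast for no effect and medium wells lacking yeast for full effect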
# SKKanGAS inh: S. pyogenes SKKanGAS growth inhibitors in kanamycin, primary screen, streptokinase expression inhibitor project, SKKanGAS strain, BacTiter-Glo luminescence; 6 h; inhibition, % at 7.5 µM; AID 1662, 2009; hit rate 1.3% among 300,000;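 active means mean replicate score, as percent of positive control median, at least 50; inconclusive means mean below 50 but one replicate at or above 50; inactive means mean and every replicate below 50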;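 further: strain carries kanamycin resistance gene driven by streptokinase promoter and grows in 40 µg/ml kanamycin; loss of luminescence reflects streptokinase promoter inhibition or plain growth inhibition; 0% = median of DMSO wells and 100% = positive control at its reference dose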
# NALP1 yeast inh: NALP1 inflammasome inhibitors in reconstituted yeast, colorimetric, S. cerevisiae, triplicate retest; S. cerevisiae NALP1/ASC/caspase-1 growth, X-gal OD620, 72 h; inhibition, % at 10 µM; hit rate 0.61% among 280,000; in the data active means inhibition mostly above about 24%, no sharp cut-off; inactive means mostly below about 32%
# TIM10 inh: growth inhibitors of isogenic TIM10 control yeast, primary screen, counter-screen for tim10-1 yeast inhibitor project, luminescence, uHTS; S. cerevisiae TIM10 strain growth, BacTiter-Glo luminescence, 24 h; inhibition, % at 10 µM; hit rate 1.4% among 330,000; AID 463195, 2010;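 active means inhibition of 40% or more at the single tested concentration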;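 further: wild-type TIM10 isogenic control strain grown at permissive 25 °C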
# NALP3 yeast inh: NALP3 inflammasome inhibitors in reconstituted yeast, primary screen, luminescence, uHTS. AID 2825, 2010. Yeast reconstituted NLRP3/ASC/caspase-1, beta-gal luminescence, 24 h. hit rate 0.39% among 330,000. inhibition, % at 10 µM;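 active means inhibition of 50% or more; inactive means inhibition below 50%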;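 further: plate controls were induced DMSO wells for no effect and uninduced yeast grown without galactose for full effect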
# Active calls of the source: *; u = inconclusive; x = no result shown.
SMILES,tim10-1 inh,tim23-1 inh,SKKanGAS inh,NALP1 yeast inh,TIM10 inh,NALP3 yeast inh
CCCCCCCn1c(NC(=O)CC)nc2ccccc21,35,33,104*,-5,17,40
COC(=O)c1ccc(N=Cc2c(C(F)(F)F)[nH][nH]c2=O)cc1,3,2,-2,27*,-6,5
Cc1cc(/C=C2\SC(=S)NC2=O)c(C)n1-c1ccc(O)cc1,11,36,100*,38,16,16
O=C(O)c1ccc(CSc2nc(-c3ccc(Cl)cc3)cc(C(F)(F)F)n2)cc1,1,17,52*,32,2,2
Cc1ccc(C(=O)NC(=S)NNC(=O)c2cccc([N+](=O)[O-])c2)cc1,-5,23,74*,-5,14,31
CCc1ccc(CNc2ccc3c(c2)ncn3C(C)(C)C)cc1,7,22,57*,8,14,22
O=C(N/N=C/c1cccnc1)c1cc2ccccc2o1,2,9,-3,45,22,5
COc1ccc(-c2cccc(NC(=O)c3ccco3)c2)nn1,-6,16,-14,x,2,20
CCCC1=NN2C(=N)/C(=C\c3cc(C)n(Cc4ccccc4)c3C)C(=O)N=C2S1,3,2,45,-4,-12,-13
COC(=O)Nc1ccc(S(=O)(=O)NC2CCCCC2)cc1,10,17,-3,5,16,17
COc1ccccc1NC(=O)c1ccc(Br)o1,8,12,-1,28*,-10,6
CCN1CCN(CCCNC(=O)c2ccc(/C=C3/Sc4ccccc4N(Cc4ccccc4F)C3=O)cc2)CC1,27,34,8,9,-5,0
COc1ccc(Cl)cc1C(=O)Nc1ccc2c(c1)OCCO2,17,43,-3,14,16,35
COc1c(O)ccc(/C=C(\C#N)c2nc3ccccc3[nH]2)c1[N+](=O)[O-],-5,17,55*,24,12,20
CN(c1ccc(F)cc1)S(=O)(=O)c1ccc(Cl)c(C(=O)NCC(c2ccco2)N2CCCCC2)c1 (stereo unspecified),15,21,x,x,6,22
CCCn1c(/N=C/c2c[nH]c3ccccc23)nc2ccccc21,26,37,1,3,2,14
CCCn1c(Nc2nc3ccccc3n2C)nc2ccccc21,31,10,9,30*,8,9
COc1ccc(C2=NN(C(=S)Nc3ccccc3)C(c3ccccc3)C2)cc1 (stereo unspecified),37,28,1,7,37,18
COc1ccc(NS(=O)(=O)c2cccc(C(=O)N/N=C(\C)c3cccnc3)c2)cc1,-3,-8,x,x,4,5
CC(C)(C)N(Cc1ccccc1)C(=O)COc1cccnc1[N+](=O)[O-],30,18,52*,-22,6,13
CCOc1cc(-c2nc(-c3ccncc3)no2)cc(OCC)c1OCC,14,5,4,22*,5,-25
Cc1ccc(NC(=O)c2ccc3ccccc3n2)cc1S(=O)(=O)N1CCOCC1,22,16,1,39,9,-43
Cc1ccc(C(=O)OCC(=O)NC(C)C)cc1S(=O)(=O)N1CCOCC1,-5,13,4,24*,0,10
COc1ccc(C)cc1NC(=O)CN1C(=O)COc2ccc(C)cc21,10,17,-6,-1,3,22
Cc1nc2ccc(C(=O)OCC(=O)N(C)c3ccccc3)cc2nc1C,34,34,x,x,11,2
SMILES,tim10-1 inh,tim23-1 inh,SKKanGAS inh,NALP1 yeast inh,TIM10 inh,NALP3 yeast inh
CC1(c2ccccc2)NC(=O)N(CC(=O)N2CCOCC2)C1=O (stereo unspecified),8,-1,-1,36*,2,-6
Cc1ccc(C)c(N2CCN(C(=O)CCCn3ncn4c(cc5occc54)c3=O)CC2)c1,32,20,2,14,7,3
Cc1c(C(=O)N2CCC(Cc3ccccc3)CC2)sc2ncnc(N3CCC(C)CC3)c12,34,34,56*,8,20,7
O=C1c2ccccc2C(=O)N1CC1c2ccccc2CCN1C(=O)C1CCCCC1 (stereo unspecified),22,38,-1,8,6,13
CCC(=O)Nc1nc2ccccc2n1Cc1ccccc1Cl,9,6,63*,12,24,11
Cc1nc(N)nc(N)c1/C=C/C(C)(C)c1ccc(Cl)cc1,x,x,97*,29,x,x
COCCCn1c(=O)/c(=C\c2ccccc2OC(C)C)s/c1=C(/C#N)C(=O)Nc1ccc(C(=O)O)cc1,7,6,54*,-14,-1,10
CN(C(=O)c1cccc(C(F)(F)F)c1)C1CCCc2ccccc21 (stereo unspecified),1,6,0,16,-10,17
CCN(CC)c1ccc(/C=C2/SC(=O)N(C(C)C)C2=O)o1,x,x,-12,58*,x,x
Cc1ccc(CSc2ncnc3c2cnn3Cc2ccccc2)cc1,3,-6,65*,18,0,27
COc1ccc2c(c1)C(c1cccs1)=NNC(c1ccncc1)=N2,-13,28,-1,-4,14,25
CC(C)n1nc(C(=O)Nc2nnc(SCc3c(Cl)cccc3Cl)s2)c2ccccc2c1=O,23,20,64*,-2,12,12
CCOC(=O)c1c(C)[nH]c(C(C)=NNC(=O)Cn2nc(C)cc2C)c1C,-7,1,x,x,-3,18
OCC1(CCc2ccccc2)CCN(Cc2ccccc2Cl)CC1,9,4,6,5,11,22
CC1CCCCN1CCNC(=O)c1ccc2c(c1)N(Cc1ccccc1F)C(=O)c1ccccc1S2=O (stereo unspecified),-3,-26,2,7,-13,11
CCOC(=O)C1CCN(C(=O)c2cccc(N3C(=O)NC4CC3(C)Oc3ccc(C)cc34)c2)CC1 (stereo unspecified),14,11,-4,9,5,2
COc1ccc(S(=O)(=O)Nc2cccc3c2O[C@H](CN(C)Cc2ccncc2)[C@@H](C)CN([C@H](C)CO)C3=O)cc1,8,10,x,x,14,20
